Compound activity (PubChem BioAssay)
In the library only some 0.54% were active in any assay of this set; here they are far more common.
CatB block = inhibitors of human cathepsin B; purified cathepsin B, fluorogenic substrate, fluorescence; inhibition, %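 (tested at 10 µM)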; 0.1% of 63,000 active; in the data active means inhibition above about 21%;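 further: 0% = enzyme with no compound and 100% = no enzyme blank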
CatS block = human cathepsin S inhibition; recombinant cathepsin S, AMC dipeptide fluorescence, pooled mixtures; AID 501; 0.06% of 62,000 active; P25774; inhibition, %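 (tested at 5 µM per compound within 10-compound mixtures)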; in the data active means inhibition above about 32%, passing the limit was not always enough; inconclusive means no clear call, values can overlap the other calls;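 further: 0% = enzyme without compound and 100% = blank without enzyme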
Target sequence (P25774 115-331 limits assumed): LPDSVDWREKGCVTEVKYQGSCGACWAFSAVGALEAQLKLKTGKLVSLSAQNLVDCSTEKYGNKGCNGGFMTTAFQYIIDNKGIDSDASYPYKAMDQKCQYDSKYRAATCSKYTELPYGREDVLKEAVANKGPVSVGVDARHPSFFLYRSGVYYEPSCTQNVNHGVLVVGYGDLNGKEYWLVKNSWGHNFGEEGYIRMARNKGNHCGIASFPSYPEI
C1s block = blocks human complement C1s protease activity; P09871; purified C1s, fluorogenic AMC substrate, pooled mixtures; mean inhibition % of two 10-compound mixtures (stronger effect = higher value), % at 5 µM (by protocol); 0.16% of 62,000 active; AID 538;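 active means inhibition above 20% in each of the two 10-compound mixture wells holding the compound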;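 further: 0% = enzyme wells lacking compound mixture and 100% = no-enzyme blank wells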
CatL block = blocks human cathepsin L protease activity; purified cathepsin L, fluorogenic substrate, fluorescence; P07711; inhibition, %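 (tested at 10 µM)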; 0.17% of 58,000 active; in the data active means inhibition above about 45%;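 further: 0% = enzyme with no compound and 100% = no enzyme blank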
CatB mix inh = human cathepsin B inhibition by mixtures; inhibition, %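 (ten-compound pools at 5 µM per compound and 50 µM total)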; P07858; AID 488; 0.06% of 62,000 active; Purified cathepsin B, AMC dipeptide fluorescence, compound mixtures; in the data active means inhibition above about 22%, passing the limit was not always enough; inconclusive means no clear call, values can overlap the other calls;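 further: 0% = enzyme without compound and 100% = no enzyme blank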
Cathepsin G inh = inhibitors of human cathepsin G; purified enzyme, AMC-tetrapeptide fluorescence, pooled mixtures; 0.2% of 62,000 active; inhibition, % at 5 µM (by protocol); P08311;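 active means inhibition above 20% in each of the two mixture wells holding the compound; inactive means inhibition of 20% or less in either well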;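 further: 0% = enzyme control without mixture and 100% = blank lacking enzyme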
The depositor's hits bear a star; u = inconclusive; x = not tested or not shown.

SMILES | CatB block | CatS block | C1s block | CatL block | CatB mix inh | Cathepsin G inh
CCn1nc(-c2cccs2)nc2c(=O)n(C)c(=O)nc1-2 | 81.9* | 86.8* | 17.5 | 81.3* | 86.0* | 17.0
CCOc1ccc(-c2cc(C(=O)N3CCC4(CC3)OCCO4)c3ccccc3n2)cc1 | 2.4 | 3.8 | -16.5 | -28.1 | 2.4 | 7.2
Cc1cccnc1-n1c(CN2C(=O)c3ccccc3C2=O)nc2ccccc2c1=O | 0.5 | 5.0 | 23.8 | -0.4 | -4.9 | 32.2
COc1ccccc1CN1CCCCC1c1cccnc1 (configuration not stated) | 3.8 | 22.3 | 58.9* | -1.1 | 6.2 | 9.9
CCc1ccccc1NC(=O)CSc1nnc([C@@H](N)Cc2c[nH]c3ccccc23)o1 | -0.1 | 17.4 | 9.7 | 119.7* | 6.3 | 12.0
Cn1cccc1CNCCc1ccccc1F | -2.4 | 3.2 | -83.9 | 54.1* | 0.6 | -8.1
COc1ccc(CCN(C)Cc2c(F)cccc2F)cc1OC | 3.3 | 15.2 | 5.5 | 3.8 | 2.5 | 0.4
Cc1ccc(NC(=O)CSc2nnc([C@@H](N)Cc3c[nH]c4ccccc34)o2)c(C)c1 | 6.2 | 2.2 | 1.5 | 92.8* | -3.0 | 9.5
COc1cc2c(cc1OC)-c1c(OC)c(OC)cc3c1C(C2)N(C)CC3 (configuration not stated) | 26.6* | u | -4.7 | 13.9 | 19.8 | -4.7
CC(=O)OC1(Cc2ccccc2)CN2CCC1c1ccccc12 (configuration not stated) | 3.3 | -8.1 | -71.4 | 6.8 | -8.9 | 10.1
COc1ccccc1N1CCN(Cc2ccccc2Cl)CC1 | 1.1 | 2.9 | 12.5 | x | -2.1 | 10.6
O=C1C2CCCN2C(c2ccc(Cl)cc2)N1c1ccccn1 (configuration not stated) | 2.8 | -11.1 | -45.2 | -3.6 | -1.1 | 5.3
